# Assay results taken from the supplement of paper PMC9262897, “Low-cost anti-mycobacterial drug discovery using engineered E. coli” (Nature Communications, 2022).
# Counter-ions that a name gives are not always drawn. ± gives the standard deviation of the averaged measurements.
# Tested on: E. coli TESEC Mtb Alr
# Experiment: growth (OD600 after 10 h); higher = more growth (less inhibition)
# Settings: arabinose 10000000 nM; compound 0.1 mM; raw OD600 reference: median of DMSO wells […], cell-free background 0.052
# Experimental: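 TESEC Mtb Alr E. coli (ΔaraC ΔtolC ΔentC Δalr ΔdadX, arabinose-inducible Mtb Alr) or the Alr+ wild-type control strain, grown in defined M9-fructose medium without D-alanine in 96-well plates with Prestwick library compounds at 0.1 mM and 1% DMSO. Low Alr induction is 0.1 µM arabinose and high induction is 10 mM arabinose.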
row,Structure (SMILES),growth
1,CC(C)NCC(O)COc1ccc(COCCOC(C)C)cc1 (stereo not drawn) [Bisoprolol fumarate],0.37 ± 0.028
2,c1ccc2c(CC3=NCCN3)cccc2c1 [Naphazoline hydrochloride],0.323 ± 0.018
3,CC(=O)OCC(=O)[C@@]1(O)CC[C@H]2[C@@H]3CCC4=CC(=O)CC[C@]4(C)[C@@]3(F)[C@@H](O)C[C@@]21C [Fludrocortisone acetate],0.229 ± 0.02
4,O=P(O)(O)C(O)(Cn1ccnc1)P(=O)(O)O [Zoledronic acid hydrate],0.294 ± 0.021
5,Cc1c(N(C)C)c(=O)n(-c2ccccc2)n1C [Amidopyrine],0.365 ± 0.037
6,C=C1/C(=C\C=C2/CCC[C@]3(C)[C@@H]([C@H](C)/C=C/[C@@H](O)C4CC4)CC[C@@H]23)C[C@@H](O)C[C@@H]1O [Calcipotriene],0.0671 ± 0.0016
7,NS(=O)(=O)c1cc2c(cc1Cl)N=CNS2(=O)=O [Chlorothiazide],0.354 ± 0.0098
8,CN(C)CCc1c[nH]c2ccc(Cn3cncn3)cc12 [Rizatriptan benzoate],0.34 ± 0.0085
9,Nc1ncn(C2OC(CO)C(O)C2O)c(=O)n1 (stereo not drawn) [Azacytidine-5],0.066 ± 0.0049
10,CC(=O)N[C@@H](CC(=O)N[C@@H](CCC(=O)O)C(=O)O)C(=O)O [Spaglumic acid],0.327 ± 0.0062
11,Cc1c(NC(=O)c2cccnc2)c(=O)n(-c2ccccc2)n1C [Nifenazone],0.339 ± 0.011
12,Cc1ccnc2c1NC(=O)c1cccnc1N2C1CC1 [Nevirapine],0.343 ± 0.011
13,CC(C)NCC(O)COc1ccc(CCOCC2CC2)cc1 (stereo not drawn) [Betaxolol hydrochloride],0.341 ± 0.014
